Assay [1] in a line: Viability qHTS for spleen associated tyrosine kinase inhibitor (SYKi) drug resistant MV4-11 cells (AID 1963824). Further: nearly all actives have a fitted effect of over 35% in size. The procedure, abridged: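 SYK-inhibitor-resistant MV4-11 AML cells were seeded at 500 per well onto compound and cultured 72 hours (37 °C, 5% CO2). CellTiter-Glo was then added, and after 10 min at room temperature, luminescence gave viability.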
On the technique in general: qHTS replaces the single test concentration by a dilution series.

Assay [2] can be described thus: Quantitative highthroughput screen to assess conditional lethalithy of NOMO1 cells grown in Human Plasma-Like Medium with dialyzed fetal bovine serum (HPLM+ds) (AID 1963878). Further: nearly all actives have a fitted effect of over 35% in size.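 On Viability: 100% = DMSO wells and 0% = empty wells on each plate.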 The procedure, abridged: (§1)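 Each medium arm—HPLM with 10% dialyzed FBS, or RPMI1640 with 5 mM glucose and 10% untreated or dialyzed FBS—was screened against an 11-point, 3-fold compound titration for 48 h at 37 °C, with CellTiter-Glo luminescence as endpoint.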

Assay [3] is described as follows: Quantitative highthroughput screen to assess conditional lethalithy of SEM cells grown in RPMI1640 with unreated serum (RPMI+s) (AID 1963883). Further: nearly all actives have a fitted effect of over 35% in size.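 On Viability: 100% = DMSO wells and 0% = empty wells without cells.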 Summed up:
as §1

Assay [4] is described as follows: Quantitative highthroughput screen to assess conditional lethalithy of SEM cells grown in Human Plasma-Like Medium with dialyzed fetal bovine serum (HPLM+ds) (AID 1963882). Further: nearly all actives have a fitted effect of over 35% in size. On Viability: series mostly up to about 46 µM. Summed up:
as §1

The nature of assay [5]: Quantitative highthroughput screen to assess conditional lethalithy of SEM cells grown in RPMI1640 with dialyzed fetal bovine serum (RPMI+ds) (AID 1963884). Further: nearly all actives have a fitted effect of over 35% in size.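 On Viability: series mostly up to about 46 µM; 100% = DMSO control wells and 0% = empty wells without cells.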 Summed up: as §1
Assay [6] in a line: Cellular viability qHTS for adrenocortical cancer (ACC) cell line SW-13 (AID 1963989). Further: nearly all actives have a fitted effect of over 65% in size.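 On activity (max response): cells grown in serum-free medium with ITS supplement; on the % scale 0 is the no-effect control and ±100 the full control effect.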 The note with it: SW-13 ACC cells viability, CellTiter-Glo, 48 h; activity (max response): hits give low values. Summed up: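 SW-13 cells in ITS-supplemented serum-free DMEM were plated overnight, then exposed for 48 h at 37C to compound titrations (up to 46 uM final). Viability was read by CellTiter-Glo luminescence; four-parameter logistic fits gave IC50 and efficacy.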

The nature of assay [7]: Cellular viability qHTS for adrenocortical cancer (ACC) cell line NCI-H295R (AID 1963990). Further: nearly all actives have a fitted effect of over 60% in size. Summed up:
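Luminescent ATP read-out (CellTiter-Glo, 20 min RT) after 48 h drug exposure of NCI-H295R cells; a titration up to 46 uM final. Data normalized to doxorubicin (100% inhibition) and DMSO (0%); 4-parameter fit gives IC50, max response.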

The nature of assay [8]: Quantitative highthroughput screen to assess conditional lethalithy of NOMO1 cells grown in RPMI1640 with dialyzed fetal bovine serum (RPMI+ds) (AID 1963877). Further: nearly all actives have a fitted effect of over 30% in size.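 On Viability: series mostly up to about 46 µM; 100% = DMSO control wells and 0% = empty wells.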 The procedure, abridged:
as §1

Assay [9] can be described thus: Quantitative highthroughput screen to assess conditional lethalithy of P12 Ichikawa cells grown in Human Plasma-Like Medium with dialyzed fetal bovine serum (HPLM+ds) (AID 1963879). Further: nearly all actives have a fitted effect of over 35% in size. On Viability: series mostly up to about 46 µM. Conditions: Potency: viability. Summed up: as §1
Assay [10] in a line: Quantitative highthroughput screen to assess conditional lethalithy of P12 Ichikawa cells grown in RPMI1640 with untreated serum (RPMI+s) (AID 1963881). Further: nearly all actives have a fitted effect of over 35% in size.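 On Viability: series mostly up to about 46 µM; 100% = DMSO wells and 0% = empty wells without cells.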 The note with it: Potency: viability. Summed up: as §1
The nature of assay [11]: Quantitative highthroughput screen to assess conditional lethalithy of P12 Ichikawa cells grown in RPMI1640 with dialyzed fetal bovine serum (RPMI+ds) (AID 1963880). Further: nearly all actives have a fitted effect of over 35% in size.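 On Viability: 100% = DMSO wells and 0% = empty wells on each plate.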 The note with it: Potency: P12-Ichikawa viability. Summed up: as §1

Where “and” joins values, the source holds several entries; their conditions need not be identical. Equal values may be shown once. Results filed as inconclusive are left out. Unmarked numbers belong to inactive results. Calls of active or inactive are those of the source. The call rests on the fitted dose curve; in most records, active means well fitted curve in the direction sought with a large enough effect; inconclusive means small, poorly fitted or top-dose-only effect, or another doubt; inactive means no such curve, though single readings can be large; an effect the other way counts as inactive or inconclusive.
Potency means the concentration at half of the fitted maximal effect.

With `CCOC(=O)[C@@]1(CCCCCCOc2ccc(Cl)cc2)CO1`, the Potency is 20.9 µM (active) in assay [1] and 11.7 µM (active) in assay [3]. The Potency entry in assay [2] was “inactive”.

For `CCN1CCN(Cc2ccc(-c3cc4c(N[C@H](C)c5ccccc5)ncnc4[nH]3)cc2)CC1`, the Potency in assay [1] was 1.86 µM (active); in assay [2] it was 20.9 µM (active); in assay [4], 16.6 µM (active); in assay [3], 14.8 µM (active); in assay [5] it was 18.7 µM (active); in assay [6], 4.47 µM (active). Moreover, in [7], the Potency is 31.6 µM (active).

`O=c1[nH]c(=O)n(C2CCCO2)cc1F` (stereo not given): the Potency in [1] is 18.6 µM (active). Also, the Potency result in assay [8], in assay [2], in assay [4], in [3] and in [7] was “inactive” each time. Also, in assay [6], the activity (max response) was 4.88%.

With `Cc1ccnc2c1NC(=O)c1cccnc1N2C1CC1`, the Potency entry in [1], in [9], in assay [10], in [4], in assay [3] and in [5] was “inactive” in each case. In addition, in assay [7], the Potency entry is “inactive”. Further, the Potency in [8] is 2.09 µM (active). In assay [6], the activity (max response) is -0.191%.

As for `O=C(CN1C(=O)C2(CCCC2)NC[C@H]1c1cc(F)cc(F)c1)Nc1ccc2c(c1)C[C@@]1(C2)C(=O)Nc2ncccc21`, the Potency in [1] is 18.6 µM (active); in assay [2], 20.9 µM (active). Moreover, the Potency result in assay [9], in assay [11], in assay [3], in [5] and in assay [7] was “inactive” each time. Further, in assay [6], the activity (max response) was -4.31%.

On to `CC(C(=O)O)c1cccc(C(=O)c2ccccc2)c1` (stereo not given), for which the Potency result in assay [1], in assay [8], in assay [2], in assay [9], in assay [11] and in assay [10] was “inactive” in each case. Besides, the Potency entry in assay [4], in assay [3] and in assay [7] was “inactive” each time. Also, the activity (max response) in assay [6] was 3.98% and 6.3%.

Regarding `O=C(NCc1ccncc1)C12C[C@H]3C[C@@H](C1)CC(c1ccc(Cl)cc1)(C3)C2`, the Potency is 11.8 µM (active) in assay [1]; 18.7 µM (active) in assay [2]; 11.8 µM (active) in [9]; 20.9 µM (active) in [11]; 20.9 µM (active) in assay [10]; 14.8 µM (active) in [4]. For the same compound, the figures for the Potency in [3] and in assay [5] were 7.43 µM (active) and 13.2 µM (active), respectively. Further, the Potency entry in assay [7] is “inactive”.

`CN1CCc2c(n(Cc3ccc(C(=O)NO)cc3)c3ccccc23)C1`: the Potency was 18.6 µM (active) in assay [1], 26.4 µM (active) in assay [4], 23.5 µM (active) in assay [3] and 25.1 µM (active) in [7]. Moreover, the Potency result in [8] is “inactive”.

Turning to `Nc1nc(=O)n([C@H]2C[C@H](O)[C@@H](CO)O2)cc1F`, the Potency in [1] was 0.0295 µM (active); in [8], 0.0209 µM (active); in [11], 0.0833 µM (active); in [10], 0.105 µM (active).

As to `CC[C@]1(O)C[C@H]2CN(CCc3c([nH]c4ccccc34)[C@@](C(=O)OC)(c3cc4c(cc3OC)N(C=O)[C@H]3[C@@](O)(C(=O)OC)[C@H](OC(C)=O)[C@]5(CC)C=CCN6CC[C@]43[C@@H]65)C2)C1`, the Potency in assay [1] was 119 nM (active) and 10.5 nM (active); in assay [8] it was 0.0662 µM (active); in assay [9], 0.0264 µM (active); in [11] it was 0.0418 µM (active); in [4], 0.0332 µM (active); in assay [6] it was 8.2 nM (active) and 28.2 nM (active). In addition, the Potency in [7] was 146 nM (active) and 1.78 µM (active).

As for `Clc1ccc(C(Cn2ccnc2)OCc2ccc(Sc3ccccc3)cc2)c(Cl)c1` (stereo not given), the Potency in assay [1] was 6.61 µM (active). Further, the Potency result in assay [2], in assay [4] and in assay [5] was “inactive” each time.

In the case of `O=C(Nc1ccccc1-c1cn2c(CN3CCNCC3)csc2n1)c1cnc2ccccc2n1`, the Potency in assay [1] was 13 µM (active); in assay [10], 26.4 µM (active); in assay [4], 18.7 µM (active); in assay [3] it was 18.7 µM (active); in assay [5], 13.2 µM (active); in [6], 3.55 µM (active). The Potency result in assay [8] and in assay [2] was “inactive” in each case.

In the case of `CN1N=C(N)c2cn([C@@H]3O[C@H](COP(=O)(O)O)[C@@H](O)[C@@H]3O)c3ncnc1c23`, the Potency in [1] was 0.0742 µM (active); in assay [2], 5.26 µM (active); in assay [4], 0.0296 µM (active); in [3], 0.0296 µM (active); in [5] it was 0.0074 µM (active).

For `CCS(=O)(=O)N1CC(CC#N)(n2cc(-c3ncnc4[nH]ccc34)cn2)C1`, in [1], the Potency was 16.4 µM (active) and 10.5 µM (active). Besides, the Potency entry in [8], in assay [9], in [11] and in [10] was “inactive” each time.

As for `O=C(Nc1nc2ccccc2n1CCN1CCOCC1)c1cccc([N+](=O)[O-])c1`, in assay [1], the Potency was 2.63 µM (active). In addition, the Potency result in assay [8], in assay [2], in assay [9], in assay [11], in assay [10] and in assay [4] was “inactive” throughout. In addition, the Potency result in assay [3], in assay [5] and in assay [7] was “inactive” in each case. The activity (max response) in [6] is 3.94%.

For the compound `O=C(CCc1ccc(O)cc1)c1c(O)cc(O)cc1O`, the Potency entry in assay [1], in assay [8], in assay [9], in assay [11], in assay [10] and in assay [3] was “inactive” throughout. Further, in assay [6], the activity (max response) is -4.39%.

`CCCNCC(O)COc1ccccc1C(=O)CCc1ccccc1` (stereo not given): the Potency in assay [1] is 15 µM (active) and 16.6 µM (active). The Potency result in assay [8], in assay [9], in [11], in [10], in assay [4] and in [3] was “inactive” each time. In [5], the Potency entry was “inactive”.

`COc1cc(F)c(F)c(Nc2ccc(I)cc2F)c1NS(=O)(=O)C1(C[C@H](O)CO)CC1`: the Potency in assay [1] was 0.525 µM (active); in [3], 20.9 µM (active); in assay [6] it was 14.1 µM (active); in assay [7] it was 20 µM (active). The Potency result in assay [8] and in [10] was “inactive” in each case.

On to `CC1(C)CCC(CN2CCN(c3ccc(C(=O)NS(=O)(=O)c4ccc(NCC5CCOCC5)c([N+](=O)[O-])c4)c(Oc4cnc5[nH]ccc5c4)c3)CC2)=C(c2ccc(Cl)cc2)C1`, for which the Potency is 10 nM (active) and 41.7 nM (active) in [1]; 0.105 µM (active) in assay [8]; 0.0332 µM (active) in [4]; 0.0526 µM (active) in [3]; 0.0264 µM (active) in [5]. Besides, the activity (max response) in [6] was -2.3%. Besides, the Potency result in [7] is “inactive”.

The values above are taken from PubChem BioAssay (NCATS).
